Compounds with a hit are over-represented: about 1.5% of the library has one in this group of screens.
Vc quorum ag – inducers of Vibrio cholerae quorum light production without autoinducers; AID 588436; hit rate 0.16% among 350,000; activation, % at 18.7 µM; V. cholerae BH1578 lux reporter, luminescence, 6 h; in the data active means activation mostly above about 9.7%, no sharp cut-off
CCHF vOTU inh – CCHFV vOTU protease inhibition | hit rate 0.55% among 370,000 | inhibition, % at 11.5 µM | AID 651958 | Pep-AMC fluorescence; in the data active means inhibition above about 30%; further: 0% = vehicle wells with enzyme and 100% = no enzyme wells
TcdB inh – inhibitors of Clostridioides difficile toxin B glycohydrolase; TcdB glycohydrolase enzymatic assay, plate reader; inhibition, % at 9.99 µM; hit rate 0.24% among 350,000; AID 652162; in the data active means inhibition above about 10%
PrPC surface inh – cell surface PrPC inhibition, primary TR-FRET screen; hit rate 0.43% among 370,000; TR-FRET read-out; inhibition, % at 13.8 µM; AID 720596; P04156; in the data active means inhibition above about 24%; further: 0% = median of the test wells and 100% = reference compound wells
VHR inh abs – blocks human VHR1 dual specificity phosphatase; P51452; recombinant VHR phosphatase, pNPP absorbance; inhibition, % at 13.3 µM; hit rate 0.52% among 290,000; AID 1654; in the data active means inhibition above about 50%
PriA SSB inh – inhibitors of Klebsiella pneumoniae PriA binding to SSB C-terminal tail; hit rate 0.6% among 430,000; inhibition, % at 33 µM; AID 1272365; AlphaScreen SSBct-PriA binding, biotinylated peptide; in the data active means inhibition mostly above about 37%, no sharp cut-off; inactive means mostly below about 20%;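 further: plate controls were negative control peptide for no effect and reference peptide for full effect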
PrPC confirm – confirmation of inhibitors of cell surface human prion protein | shares compounds with PrPC surface inh | cell surface PrPC level, TR-FRET | inhibition, % at 13.8 µM | hit rate 65% among 1,500 | AID 743200; in the data active means inhibition above about 25%
LD9 cytotox – counter-screen for PrPc inhibitors: cytotoxicity in LD9 cells. shares compounds with PrPC surface inh. luminescence viability. inhibition, % at 13.8 µM. hit rate 29% among 1,500; in the data active means inhibition above about 9.5%
Active calls of the source: *; i = inactive; · = not tested or not shown.

SMILES | Vc quorum ag | CCHF vOTU inh | TcdB inh | PrPC surface inh | VHR inh abs | PriA SSB inh | PrPC confirm | LD9 cytotox
CC1CCOC(=O)/C=C/C=C/C(=O)OC2CC3OC4C5OC5(C)C(O)CC4(COC(=O)C1O)C2(C)C31CO1 (centres undefined) | · | · | · | · | · | -15 | · | ·
O=C(Cc1ccccc1)OCn1nnc2ccccc2c1=O | 0 | 1 | 1 | 37* | 26 | -3 | 6 | 0
Cc1nc2c(c(=O)c3ccccc3n2C)c(=O)n1[C@@H](C)c1ccccc1 | · | · | · | · | · | -5 | · | ·
O=C(CSc1nccn2nc(-c3ccc(Cl)cc3)cc12)Nc1ccc(Br)cc1 | · | · | · | · | · | -10 | · | ·
Cc1nc(Nc2nc(CSc3nc4ccccc4[nH]3)cc(=O)[nH]2)nc2ccccc12 | 0 | 6 | · | 34* | 8 | 10 | 46* | 20*
CC(C)Oc1ccc(CNC(=O)c2ccc3c(c2)N(C)CCS3)cc1 | i | -59 | -1 | 25* | 21 | 7 | 44* | -4
CC(C)c1c(C(=O)Nc2cc(Cl)ccc2Cl)nnn1-c1ccc(Cl)cc1 | · | · | · | · | · | -6 | · | ·
O=C(NCc1ccc(F)cc1)N1CCN(Cc2nc(-c3cccs3)cs2)CC1 | · | · | · | · | · | 15 | · | ·
Cc1ccc(NC(=O)c2c(C(F)(F)F)nn(C)c2SCc2cccc(C(F)(F)F)c2)cc1C | i | 22 | · | 30* | 21 | -9 | 25* | 9.4*
O=C(Nc1ncc(Cc2cccc(Cl)c2)s1)c1ccccc1Br | · | · | · | · | · | 1 | · | ·
CC(=O)OC1C(O)C(C)OC(OC2C(OC(=O)C3CCC4C(C3)OC3(CC(OC(=O)/C=C/c5ccccc5)C(C)CO3)C43CO3)OC(C)C(O)C2OC(C)=O)C1O (centres undefined) | i | -1 | 0 | 86* | · | -9 | 98* | 67*
O=C(Nc1ccc(N2CCN(C(=O)c3ccccc3)CC2)cc1)c1ccc([N+](=O)[O-])o1 | -1 | 4 | 0 | 26* | 5 | -6 | 22 | 93*
Cc1cc2ccccc2n1CCNC(=O)Cc1cccc2ccccc12 | 0 | 1 | 3 | 41* | -15 | 34 | 20 | -1
O=C(Cc1noc2ccccc12)NCC#CCOc1cccc(C(F)(F)F)c1 | · | · | · | · | · | -24 | · | ·
CCCOP(=O)(OCCC)c1nc(-c2ccccc2)oc1NCc1ccccc1 | i | 10 | 2 | 28* | 8 | -14 | 14 | -6
O=C(NCc1ccccc1)/C(=C\c1ccccc1Cl)NC(=O)c1ccc([N+](=O)[O-])cc1 | · | · | · | · | · | 8 | · | ·
COc1ccc(CCn2c(C3CCCCC3)nc3c(c(=O)c4ccccc4n3C)c2=O)cc1 | -1 | 0 | 0 | 6 | 16 | 1 | · | ·
CC(C)(/C=N/O)N(O)C=C1C=CC(=O)C=C1 | i | 2 | 5 | -4 | 16 | · | · | ·
CCOc1ccc(C2c3[nH]c4ccccc4c3CCN2C(=O)Cn2cncn2)cc1 (centres undefined) | i | 3 | 2 | 37* | 3 | 8 | 34* | -6
O=C(Nc1cccc(Cl)c1)Nc1ccc2c(c1)OCO2 | 0 | 6 | · | 32* | 3 | 12 | 31* | -3
COc1ccnc(CSC(N)=Nc2ccccc2C(F)(F)F)c1 | -3 | -18 | 5 | -4 | 5 | 5 | · | ·
Cc1ccccc1NC1SC(=O)N(CC(C)C)C1=O (centres undefined) | · | · | · | · | · | -7 | · | ·
Cn1c(=O)cc(OCCCC(=O)Nc2cc(Br)ccn2)c2ccccc21 | · | · | · | 31* | · | · | 47* | 15*
COc1ccc(Br)c(C(=O)N2CCN(c3c(C)nn(-c4ccccc4)c3C)CC2)c1 | · | · | · | · | · | -1 | · | ·
CCCc1nc(SCC(=O)NNC(=O)c2ccc(OC)cc2)c2ccccc2n1 | 0 | -4 | 1 | 93* | 18 | -12 | 115* | -13
SMILES | Vc quorum ag | CCHF vOTU inh | TcdB inh | PrPC surface inh | VHR inh abs | PriA SSB inh | PrPC confirm | LD9 cytotox
COC(=O)c1sc(-c2ccccc2)cc1N | · | · | · | · | · | -22 | · | ·
CC(=O)OC1CCC2(C)C(CCC3C4CC=C(C(C)=O)C4(C)OC(=O)CC32)C1 (centres undefined) | i | 7 | 6 | 72* | · | · | -16 | 91*
COc1cc(NC(=O)c2cc([N+](=O)[O-])ccc2Cl)ccc1N1CCCC1=O | · | · | · | · | · | -12 | · | ·
CC(=O)OC[C@]12CCC(C)=C[C@H]1O[C@@H]1[C@H](O)[C@@H](OC(C)=O)[C@@]2(C)[C@]12CO2 | 0 | 4 | 0 | 88* | 14 | -1 | 99* | 59*
CN1CCCc2cc(CCNC(=O)Cc3ccc(F)cc3)ccc21 | · | · | · | · | · | -14 | · | ·
CC(O)CC(=O)OC[C@]12CC[C@H]3[C@@](C)(CC[C@H]4C(C)(C)CCC[C@]34C)[C@@H]1CC(C1=CC(=O)OC1O)O2 (some centres undefined) | 0 | 14 | 1 | 34* | · | · | 26* | 64*
COc1ccc(CNC(=O)CNC(=O)N2CC(=O)Nc3ccccc32)cc1 | i | 10 | 1 | -1 | 6 | 6 | · | ·
CCOC(=O)c1sc(NC(=O)Nc2ccccc2)cc1C | 0 | 10 | -4 | 35* | 5 | 1 | 25* | 22*
CCOC(=O)C1CCN(C(=O)Cc2csc(NS(=O)(=O)c3ccc(C)cc3)n2)CC1 | · | · | · | · | · | 0 | · | ·
Cc1cc(Br)c(OCc2ccc(C(=O)N/N=C/c3ccc[nH]3)cc2)c(Br)c1 | 0 | 6 | 0 | 26* | · | · | 52* | 65*
CC[C@@](CNC(=O)NCc1ccc(OC)cc1)(OC)c1ccccc1 | · | · | · | · | · | 2 | · | ·
Cc1ccc(NC(=O)CSc2ncnc3ccccc23)cc1S(=O)(=O)N1CCCCC1 | 0 | 8 | · | 48* | 5 | -14 | 76* | -6
CCOC(=O)c1ccc(NC(=O)c2nc(S(=O)(=O)Cc3ccccc3)ncc2Cl)cc1 | i | 5 | 0 | 1 | -2 | -4 | · | ·
N#CC(C#N)=C(Nc1ccc(F)cc1)SCc1cccc(F)c1 | 0 | 3 | · | 28* | -5 | -8 | 33* | 35*
COc1ccc(N2CCN(Cc3cc4c(cc3Br)OCCO4)CC2)cc1 | 0 | 4 | -1 | -5 | 6 | 35 | · | ·
N#Cc1cccc(C(c2nnnn2C2CCCC2)N2CCCCCC2)c1 (centres undefined) | i | 17 | · | 41* | 24 | -10 | 6 | -1
C=CCSc1nc(N)c(C#N)c(-c2ccccc2)c1C#N | 6 | 4 | · | 51* | 22 | -11 | 10 | -5
O=C(Cc1csc2nc(-c3ccc(F)cc3)cn12)NCCCN1CCOCC1 | · | · | · | · | · | -12 | · | ·
Cc1ccc2sc(N(CCCN(C)C)C(=O)c3ccc(S(=O)(=O)N(C)Cc4ccccc4)cc3)nc2c1C | i | -3 | 4 | -18 | · | 38 | · | ·
CCOC(=O)Nc1nc(-c2ccccc2)c(C(=O)c2ccc(Cl)cc2)s1 | -1 | 15 | · | 25* | 21 | 1 | 16 | 9.6*
Cc1csc(NC(=O)c2cc3c(C)nn(Cc4ccccc4Cl)c3s2)n1 | -4 | 0 | · | 33* | 7 | -16 | 24 | -1
Cc1nc(C)c(CCNS(=O)(=O)c2ccccc2F)s1 | · | · | · | · | · | 5 | · | ·
CCOC(=O)c1c(N)n(Cc2ccco2)c2nc3ccccc3nc12 | 0 | -285 | · | -11 | 19 | -6 | · | ·
CCOC(=O)/C=C/S(=O)(=O)c1ccc(NC(C)=O)cc1 | i | 2 | · | 89* | -15 | -13 | -10 | 98*

Bioassay records as filed in PubChem BioAssay.
